Results from the supplement of paper PMC10981050.
Where “and” joins values, the source holds several entries; their conditions need not be identical. Equal entries are not always repeated. Structures can show the parent of a compound that is named as a salt.

Columns and labels:
Test in all cases: cell viability relative to vehicle control; higher = less cytotoxic
Conditions in all cases: 10 µM
K562 = system: K562
Summary of the method: (§1)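 Mutant clones made by CRISPR editing and their isogenic wild-type counterparts, from four leukaemia lines, were exposed to a single 10 µM dose of each library compound for 48 h. The supernatant was then removed and CellTiter-Glo luminescence was read. Viability was reported as percent of the on-plate vehicle control.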

MARIMO = system: MARIMO
Summary of the method: as §1

MOLM14 = system: MOLM14
Summary of the method: as §1

OCI-AML2 = system: OCI-AML2
Summary of the method: as §1

Structure (SMILES)	cell viability (K562; SRSF2 genotype: SRSF2 P95H/wt)	cell viability (K562; SRSF2 genotype: SRSF2 wt/wt) [%]	cell viability (MARIMO; SRSF2 genotype: SRSF2 P95H/wt) [%]	cell viability (MARIMO; SRSF2 genotype: SRSF2 wt/wt) [%]	cell viability (MOLM14; SRSF2 genotype: SRSF2 P95H/wt) [%]	cell viability (MOLM14; SRSF2 genotype: SRSF2 wt/wt) [%]	cell viability (OCI-AML2; SRSF2 genotype: P95H/wt) [%]	cell viability (OCI-AML2; SRSF2 genotype: wt/wt) [%]
CCOC(=O)[C@H](CCc1ccccc1)N[C@@H](C)C(=O)N1CCC[C@H]1C(=O)O [Enalapril maleate (Vasotec)]	106% and 100%	106	99.6	111	112	103	94.2	97.8
CC(=O)Oc1ccccc1C(=O)O.CC(=O)Oc1ccccc1C(=O)O.NC(N)=O [Carbasalate Calcium]	105% and 106%	102	104	105	104	103	102	97.8
CCCn1/c(=N/C(=O)c2cccc(C(N)=O)c2)[nH]c2ccccc21 [Takinib]	100%	96.3	98.8	103	77.8	91	74.7	84.3
CC(C)S(=O)(=O)c1ccc2nccc(Nc3ccc4scnc4c3)c2c1	60.2% and 78.2%	63.7	101	108	75.2	78.2	83.2	88.5
O=c1oc2cc(O)ccc2s1 [Tioxolone]	95.7% and 106%	105	103	101	101	103	102	97.4
Cc1ccc(NC(=O)c2ccc(CN3CCN(C)CC3)cc2)cc1Nc1nccc(-c2cccnc2)n1 [Imatinib (STI571)]	12.8% and 26.4%	16.5	101	103	85	95	82.6	72.3
C=C(C)C1CC=C(C=NO)CC1 (stereo not drawn) [Perillartine]	100%	98.3	104	105	93	99.8	100	112
CNC(=O)c1cc(Oc2ccc(NC(=O)Nc3ccc(Cl)c(C(F)(F)F)c3)cc2)ccn1 [Sorafenib Tosylate]	7.11% and 11.7%	11.8	35.8	29.3	9.9	11.5	9.8	11.3
COc1ccc2cc([C@H](C)C(=O)O)ccc2c1 [Naproxen Sodium]	99.4% and 104%	96.2	101	97.2	98.6	102	105	98.7
NC1CC1c1ccc(-c2cccc(O)c2)cc1 (stereo not drawn)	96.2% and 104%	97.1	88.3	106	99.4	99.1	87	92
CC[C@@](C)(Nc1ccnc(-c2c[nH]c3ncccc23)n1)C(=O)NCC(F)(F)F [Decernotinib (VX-509)]	98.6% and 99.9%	104	95.1	96.2	88.8	106	85.1	92.2
